# Screening data as filed in PubChem BioAssay.
# Rows were chosen to be rich in hits. Some 1.1% of all compounds tested hit in one or more screens of this group.
# VCAM1 TNFa inh – reduces TNF alpha induced VCAM1 expression in HUVEC | HUVEC TNFa-induced VCAM-1 immunofluorescence, high-content imaging | inhibition, % at 2 µM | 0.48% of 95,000 active | AID 802;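 active means inhibition above the batch mean plus 3 SD, with images confirmed as a hit by eye, cut at about 37% in these data; inconclusive means inhibition above that limit but hit not confirmed in images; inactive means inhibition not above that limit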;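 further: 0% = TNF-stimulated DMSO wells and 100% = unstimulated control wells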
# E-sel TNF inh – TNF alpha driven E-selectin expression inhibition | HUVEC TNFa-induced E-selectin immunofluorescence, high content | inhibition, % at 2 µM | 0.71% of 120,000 active | AID 1246;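 active means inhibition above the batch mean plus 3 SD, and confirmed as a hit on visual image review, cut at about 43% in these data; inconclusive means passes the inhibition cutoff but fails visual image review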;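 further: 0% = TNF-stimulated DMSO wells and 100% = unstimulated control wells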
# TNFa cytotox – HUVEC cytotoxicity counter-screen, TNF alpha stimulated; HUVEC TNFalpha-stimulated, Hoechst cell count, imaging; cell count reduction, % at 2 µM; 0.17% of 93,000 active; AID 848;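 active means cell count reduction exceeding the screen mean by over 5 SD, scaled to untreated wells per plate, cut at about 78% in these data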;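 further: cells counted after 24 h of TNF alpha exposure following the 1 h pretreatment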
# F-actin modifier – alters cytoskeleton assembly in HUVEC cells; HUVEC TNFa F-actin phalloidin imaging, high content; inhibition, % at 2 µM; 0.18% of 91,000 active;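 active means inhibition above the batch mean plus 3 SD and confirmed as a hit by visual image inspection, cut at about 30% in these data, passing the limit was not always enough; inconclusive means above the inhibition threshold but rejected on visual inspection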
# Active calls of the source: *; u = inconclusive; x = no result shown.
SMILES,VCAM1 TNFa inh,E-sel TNF inh,TNFa cytotox,F-actin modifier
Nc1nnc(SCC(=O)NCc2ccc3c(c2)OCO3)s1,93*,-6,-25,-3
O=C(O)C1CC=CCC1C(=O)N1CCc2ccccc21 (configuration not stated),16,-15,5,-17
C/C(N)=C(/C#N)C(=O)COC(=O)c1cc(-c2ccc(Br)cc2)nc2ccccc12,x,-6,x,x
CC[n+]1c(/C=C2/C=C(C)CC(C)(C)C2)sc2ccc(OC)cc21,3,67*,-23,-18
Nc1nc2c3ccccc3nc(Cc3ccccc3)n2n1,93*,-20,-17,7
COc1cc(C(=O)Nc2ccc3c(c2)C(=O)c2ccccc2C3=O)cc(OC)c1OC,x,64*,x,x
O=S(=O)(c1ccc(Oc2ccc(S(=O)(=O)N3CCOCC3)cc2)cc1)N1CCOCC1,x,-1,x,x
COc1ccc(-c2csc3ncnc(Oc4cccc5ccc(C)nc45)c23)cc1,x,89*,x,x
CCOC(=O)C1=C(CC)OC(N)=C(C#N)C1c1ccc(OC)c(C)c1OC (configuration not stated),x,37,x,x
O=S1(=O)CCN(C(CO)c2ccccc2)CC1 (configuration not stated),x,-11,x,x
O=C(Nc1nc(-c2cccnc2)cs1)c1ccccc1[N+](=O)[O-],x,-12,x,x
O=C(Cn1ncc2c(=O)oc3ccccc3c21)N1CCC(N2CCCCC2)CC1,x,-3,x,x
CCCCn1nnnc1NCc1ccc(C)s1,-5,8,x,-9
Cc1ccc(C(=O)c2c(NC(=O)c3ccccc3C)sc(C)c2C)cc1,0,100*,-29,10
CCn1c(SCC(=O)NNC(=O)c2ccc(OC)cc2)nnc1-c1ccco1,x,1,x,x
Cc1nc2ccccc2n1-c1nc(-c2ccco2)cc(C(F)(F)F)n1,x,100*,x,x
CCS(=O)(=O)N1CCC(NC(=O)C2CCCCC2)CC1,-7,9,-3,2
CCc1ccc(C(=O)/C=C/c2ccc([N+](=O)[O-])o2)cc1,49*,12,-6,4
COC(=O)C1C(=O)C2=C(CC1C)NC(=O)CC2c1cccc(C)c1 (configuration not stated),77*,9,87*,-8
COc1ccc(-n2c(C)c3c(OC)cccc(=O)c3c2C)cc1,-6,56*,-3,8
CC(C)c1onc(C(=O)N2CCN(Cc3ccccc3)CC2)c1[N+](=O)[O-],x,-2,x,x
CC(C)C(C(=O)O)N1CCS(=O)(=O)CC1 (configuration not stated),x,80*,x,x
C#CCN1C(=O)C(O)(CC(=O)c2cccc(OC)c2)c2ccccc21 (configuration not stated),11,85*,-13,-18
O=C(CSc1nc2ccccc2o1)Nc1cc(C(F)(F)F)ccc1N1CCOCC1,4,-15,-17,4
COc1ccc2c(c1)SC1=NCCS(=O)(=O)N12,61,x,80*,-20
SMILES,VCAM1 TNFa inh,E-sel TNF inh,TNFa cytotox,F-actin modifier
CC(C)C(=O)Nc1ccc(NC(=O)c2ccccc2Cl)nc1,31,22,83*,-21
O=C(c1cccs1)N(C(=O)c1cccs1)c1ccc(Br)cn1,16,45*,-11,-1
COc1ccc(OC)c(CCNC(=O)CSc2ccsc2[N+](=O)[O-])c1,x,77*,x,x
COc1ccc(-c2cc(C(=O)Nc3cnn(Cc4ccccc4C)c3)no2)cc1OC,-4,78*,-21,5
O=c1[nH]c2cc(NCCO)c([N+](=O)[O-])cc2[nH]1,x,73*,x,x
Cc1cccc(-n2nnnc2SCc2csc(-c3ccccc3)n2)c1,12,-4,88*,-6
CCCn1nnc(NC(=O)c2cccc(OCC)c2)n1,7,11,-18,-3
CCN1C(=O)C2C(C1=O)N1C(c3ccccc3)C3C(=O)N(CC)C(=O)C3N1C2c1ccccc1 (configuration not stated),20,3,1,-9
Cn1c(=O)c2c(nc(SCC(=O)NC34CC5CC(CC(C5)C3)C4)n2C)n(C)c1=O,1,68*,14,-16
O=C(Nc1ccc(S(=O)(=O)Nc2nccs2)cc1)c1ccc(=O)[nH]c1,x,-15,x,x
COc1ccc(-c2nc(-c3ccc(NC(=O)c4ccc(Br)o4)cc3)no2)cc1OC,76*,x,39,-7
CCc1nnc(NC(=O)CSc2nnc(COc3ccccc3)n2-c2ccc(C)cc2)s1,16,x,-10,90*
COCCOC(=O)c1[nH]c2c(c1C)C(=O)CC(c1ccc(F)cc1)C2 (configuration not stated),20,x,-23,4
CCOC(=O)C1CCCN(Cc2ccccc2F)C1 (configuration not stated),x,75*,x,x
Cc1c(Br)c([N+](=O)[O-])nn1CCCC(=O)Nc1sc2c(c1C#N)CCC2,x,24,x,x
COc1ccc(N=C2SCC(=O)N2c2ccc(OC)cc2)cc1,-15,87*,-9,-7
N#Cc1c(N)nc(SCC(=O)NCc2ccc3c(c2)OCO3)c(C#N)c1-c1cccs1,1,21,-17,60*
C/C(CCS(=O)(=O)c1ccccc1)=N/O,x,-16,x,x
CCS(=O)(=O)c1ccc2oc(Nc3cc(C)cc(C)c3)nc2c1,4,-12,3,-11
C/C(CC(=O)Nc1ccc(OCc2ccccc2)cc1)=N\NC(=O)C(=O)Nc1ccc(C)c(Cl)c1,-3,-57,7,-34
Cc1ccc2[nH]c3c(c2c1)CCCC3=O,11,-7,14,-24
CCOC(=O)c1[nH]c(C)c(C(=O)c2cc(F)ccc2F)c1C,83*,-9,31,-15
C=CCNC(=S)NNC(=O)c1ccc(Br)cc1,x,63*,x,x
CCOC(=O)c1cc(=O)n(Cc2ccccc2C)c2ccccc12,86*,-5,-46,33*
CC(CCc1ccccc1)NC(=O)C1CCN(S(=O)(=O)c2cnc[nH]2)CC1 (configuration not stated),2,9,-28,7
SMILES,VCAM1 TNFa inh,E-sel TNF inh,TNFa cytotox,F-actin modifier
CC(C)c1cc(C(F)(F)F)n2nc(C(=O)Nc3ccc4c(c3)OCO4)cc2n1,-21,10,-8,-25
COCCCNC(=S)N1CCN(c2ccc([N+](=O)[O-])cc2)CC1,x,65*,x,x
C=CCc1ccccc1OCC(O)CN(C(C)C)C(C)C (configuration not stated),0,-2,0,-4
COc1cccc(/C=N/n2c(-c3cccs3)n[nH]c2=S)c1,16,-15,2,x
O=C1CC(c2ccc(Cl)cc2)n2nc(N3C(=O)CCC3=O)nc2N1 (configuration not stated),4,24,-12,22
O=Cc1cc2ccccc2nc1SCc1ccc(Cl)c(Cl)c1,72*,6,69,-49
COc1cccc(C(=O)Nc2c(C)n[nH]c2C)c1,8,x,1,0
CCOc1cc(NC(=O)c2ccco2)c(OCC)cc1NC(=O)Cc1cccc(OC)c1,15,-12,17,15
Cc1ccc(-c2cc(C(=O)NCc3ccco3)no2)cc1,-6,-8,-19,10
O=C(Nc1ccc(-c2nc3cccnc3s2)cc1)c1ccc(Br)o1,11,100*,-34,-17
Cc1[nH]c2ccc(Br)cc2c(=O)c1CN1CCOCC1,0,-23,-7,-19
Cc1oc2cc3c(C(=O)N4CCCCC4)c(C)oc3cc2c1C(=O)N1CCCCC1,89*,-27,80*,-22
